Read-outs that look alike come from different tables or passages of the source.
Experiments:
Parameters in all cases: species or system human, MV4-11 + K-562 + COLO205 + SK-N-BE2 + OVCAR-8
[1] = system: DDR1; settings: read-out: apparent Kd, n = 1
[2] = system: DDR2; settings: read-out: apparent Kd, n = 1
[3] = system: CSNK2A1;CSNK2A3; settings: read-out: apparent Kd, compound concentrations: 100 nM and 1000 nM (sheet 'Samples'), n = 1
[4] = system: CSNK2A2; settings: read-out: apparent Kd, compound concentrations: 100 nM and 1000 nM (sheet 'Samples'), n = 1
[5] = system: FYN; settings: read-out: apparent Kd; compound concentrations: 100 nM and 1000 nM (sheet 'Samples'), CATDS: 8.5832491833895103E-2; n = 1
[6] = system: PIK3CD; settings: read-out: apparent Kd, n = 1
[7] = system: PRKD1; settings: read-out: apparent Kd; compound concentrations: 100 nM and 1000 nM (sheet 'Samples'), CATDS: 0.12301509267520799; n = 1
[8] = system: PRKD2; settings: read-out: apparent Kd; compound concentrations: 100 nM and 1000 nM (sheet 'Samples'), CATDS: 0.237501197916752; n = 1
[9] = system: PRKD3; settings: read-out: apparent Kd; compound concentrations: 100 nM and 1000 nM (sheet 'Samples'), CATDS: 0.165514181456969; n = 1
[10] = system: DYNC1LI1; settings: read-out: apparent Kd; compound concentrations:100 nM and 1000 nM (sheet 'Samples'); n = 1
[11] = system: FLT3; settings: read-out: apparent Kd; compound concentrations:100 nM and 1000 nM (sheet 'Samples'); n = 1
[12] = system: RET; settings: read-out: apparent Kd, n = 1
[13] = system: FLT4; settings: read-out: apparent Kd; compound concentrations: 100 nM and 1000 nM (sheet 'Samples'), CATDS: 0.39951332259871902; n = 1
[14] = system: MAP3K1; settings: read-out: apparent Kd; compound concentrations: 100 nM and 1000 nM (sheet 'Samples'), CATDS: 0.16547922944675; n = 1
[15] = system: CSNK1D; settings: read-out: apparent Kd; compound concentrations:100 nM and 1000 nM (sheet 'Samples'); n = 1
[16] = system: CSNK1E; settings: read-out: apparent Kd; compound concentrations:100 nM and 1000 nM (sheet 'Samples'); n = 1
[17] = system: MAPK14; settings: read-out: apparent Kd, compound concentrations: 100 nM and 1000 nM (sheet 'Samples'), n = 1
[18] = system: MAPKAPK2; settings: read-out: apparent Kd; compound concentrations:100 nM and 1000 nM (sheet 'Samples'); n = 1
[19] = system: PKN3; settings: read-out: apparent Kd; compound concentrations:100 nM and 1000 nM (sheet 'Samples'); n = 1
[20] = system: JAK2; settings: read-out: apparent Kd; compound concentrations:100 nM and 1000 nM (sheet 'Samples'); n = 1
[21] = system: PIK3CA; settings: read-out: apparent Kd; compound concentrations:100 nM and 1000 nM (sheet 'Samples'); n = 1
[22] = system: DYRK1A; settings: read-out: apparent Kd; compound concentrations: 100 nM and 1000 nM (sheet 'Samples'), CATDS: 0.12801866170396201; n = 1
[23] = system: MAPK10; settings: read-out: apparent Kd; compound concentrations: 100 nM and 1000 nM (sheet 'Samples'), CATDS: 0.199019247687024; n = 1
[24] = system: MAPK11; settings: read-out: apparent Kd; compound concentrations: 100 nM and 1000 nM (sheet 'Samples'), CATDS: 0.17455940008728901; n = 1
[25] = system: MAPK9; settings: read-out: apparent Kd; compound concentrations: 100 nM and 1000 nM (sheet 'Samples'), CATDS: 0.189062450586059; n = 1
[26] = system: PDGFRB; settings: read-out: apparent Kd; compound concentrations:100 nM and 1000 nM (sheet 'Samples'); n = 1
[27] = compound concentrations:100 nM and 1000 nM (sheet 'Samples')

Structure (SMILES): COC(=O)Nc1nc2cc(Oc3ccc(NC(=O)Nc4ccccc4)cc3)ccc2[nH]1.Cl [GW694590A]
- potency estimated from few doses ([1]; compound concentrations: 100 nM and 1000 nM (sheet 'Samples'), CATDS: 0.58971878257752297): 0.426 µM
- potency estimated from few doses ([2]; compound concentrations: 100 nM and 1000 nM (sheet 'Samples'), CATDS: 0.43397569756313797): 0.799 µM

Structure (SMILES): CC(=O)c1c(C)c2cnc(Nc3ccn(C)n3)nc2n(C2CCCC2)c1=O [PFE-PKIS_44]
- potency estimated from few doses ([3]; CATDS: 0.47499416496698399): 2.26 µM
- potency estimated from few doses ([4]; CATDS: 0.52778498170906496): 1.83 µM

Structure (SMILES): Cc1cn(-c2cc(NC(=O)c3ccc4c(c3)CN(c3cncnc3)C[C@@H]4C)cc(C(F)(F)F)c2)cn1 [D2202-1]
- potency estimated from few doses [1, 27]: 0.494 µM
- potency estimated from few doses [2, 27]: 0.915 µM

Structure (SMILES): Cc1cccc(-c2nc(Nc3ccc4[nH]nnc4c3)c3ccccc3n2)n1 [GW867587X]
- potency estimated from few doses ([3]; CATDS: 0.129612529480612): 0.199 µM
- potency estimated from few doses ([4]; CATDS: 0.107908062412964): 0.369 µM
- potency estimated from few doses [5]: 1.18 µM
- potency estimated from few doses ([6]; compound concentrations: 100 nM and 1000 nM (sheet 'Samples'), CATDS: 0.50363081174980595): 0.0132 µM
- potency estimated from few doses [7]: 0.233 µM
- potency estimated from few doses [8]: 0.047 µM
- potency estimated from few doses [9]: 0.103 µM

Structure (SMILES): COC(=O)Nc1nc2cc(Oc3ccc(NC(=O)Nc4cc(C(F)(F)F)ccc4F)cn3)ccc2[nH]1.COC(=O)Nc1nc2cc(Oc3ccc(NC(=O)Nc4cc(C(F)(F)F)ccc4F)cn3)ccc2[nH]1.Cl.Cl [GW681170A]
- potency estimated from few doses [1, 27]: 0.278 µM
- potency estimated from few doses [2, 27]: 1.46 µM
- potency estimated from few doses [10]: 1.83 µM
- potency estimated from few doses [11]: 1.24 µM
- potency estimated from few doses [12, 27]: 0.461 µM

Structure (SMILES): CN(c1ccc2c(c1)nc(NCc1ccc(F)cc1)n2C)c1ccnc(Nc2ccc(CS(C)(=O)=O)cc2)n1.Cl [GW813244A]
- potency estimated from few doses ([1]; compound concentrations: 100 nM and 1000 nM (sheet 'Samples'), CATDS: 0.20099617628952601): 0.841 µM
- potency estimated from few doses [13]: 0.166 µM
- potency estimated from few doses [14]: 1.84 µM
- potency estimated from few doses ([12]; compound concentrations: 100 nM and 1000 nM (sheet 'Samples'), CATDS: 0.40344037001579403): 0.163 µM

Structure (SMILES): Cc1cccc2c(-c3ccncc3)c(-c3ccc(F)cc3)nn12.Cl [GW461487A]
- potency estimated from few doses [15]: 0.605 µM
- potency estimated from few doses [16]: 0.879 µM
- potency estimated from few doses ([17]; CATDS: 0.14248163391639501): 0.94 µM
- potency estimated from few doses [18]: 0.565 µM
- potency estimated from few doses [6, 27]: 0.152 µM
- potency estimated from few doses [19]: 1.42 µM

Structure (SMILES): CN1CCN(CCNc2nc3cc(Oc4ccc(NC(=O)Nc5cc(C(F)(F)F)ccc5F)cc4)ccc3[nH]2)CC1.CN1CCN(CCNc2nc3cc(Oc4ccc(NC(=O)Nc5cc(C(F)(F)F)ccc5F)cc4)ccc3[nH]2)CC1.Cl.Cl [GW768504A]
- potency estimated from few doses [1, 27]: 0.584 µM
- potency estimated from few doses [20]: 0.634 µM
- potency estimated from few doses [21]: 0.23 µM
- potency estimated from few doses [6, 27]: 0.0974 µM
- potency estimated from few doses [12, 27]: 1.08 µM

Structure (SMILES): C[C@H](CS(C)(=O)=O)Nc1ncc2cc(Oc3ccc(F)cc3F)c(=O)n(C)c2n1 [RO5043312-000]
- potency estimated from few doses [22]: 1.96 µM
- potency estimated from few doses [23]: 0.398 µM
- potency estimated from few doses [24]: 0.583 µM
- potency estimated from few doses ([17]; CATDS: 0.87257547022931203): 0.0108 µM
- potency estimated from few doses [25]: 0.46 µM

Structure (SMILES): COC(=O)Nc1nc2ccc(Oc3ccc(NC(=O)Nc4cc(C(F)(F)F)ccc4F)cc3)cc2[nH]1.Cl [GW654607A]
- potency estimated from few doses [1, 27]: 2.14 µM
- potency estimated from few doses [12, 27]: 0.64 µM

Structure (SMILES): O=C(Nc1ccccc1)Nc1cccc(Oc2ccc3nccn3n2)c1 [TPKI-39]
- potency estimated from few doses [2, 27]: 0.732 µM
- potency estimated from few doses [26]: 0.853 µM
